Consider 40 molecules from PubChem BioAssay (Tox21).

Records with an inconclusive call do not appear. A call without a number means that no potency is given here. Calls of active or inactive are those of the source. Calls come from the whole dose curve; as a rule, active = well fitted cell-killing curve with a large enough effect in the repeat runs; inconclusive = weak or mixed curves, or effect the other way; inactive = flat fitted curve, though single readings scatter.

A short description of the assay: qHTS assay to identify small molecule antagonists of the constitutive androstane receptor (CAR) signaling pathway - cell viability counter screen (AID 1224837). Note: nearly all actives have a fitted effect of over 45% in size. Particulars: HepG2-CYP2B6-hCAR viability, CellTiter-Fluor, 23 h, co-treated with 50 nM CITCO; series mostly up to 92.4 µM. An excerpt: National Center for Advancing Translational Sciences [NCATS]
NIH Chemical Genomics Center [NCGC]
U.S. Environmental Protection Agency [EPA]
National Institutes of Environmental Health Sciences [NIEHS]
National Toxicology Program [NTP]
U.S. Food and Drug Administration [FDA]
The constitutive androstane receptor (CAR) is a nuclear receptor which regulates multiple drug metabolizing enzymes (DMEs) and transporters. Activating CAR will generally increase the transcription and subsequent translation of CYP2B6 and CYP3A4. These two DMEs represent about 50% of the drug metabolizing potential in the body. When CAR is deactivated, the metabolizing potential in the body will decrease, subsequently increasing the toxicity in the body or lowering the therapeutic potential of a pro-drug. Recently, there have also been studies performed indicating CARs role in energy metabolism and cancer therapy. Therefore, inhibiting CARs activity could have a potential effect on diabetes and cancer. Identifying environmental toxins and compounds which modulate CAR, through the use of the Tox21 10K compound collection, will be an important step in determining the toxicity and potential therapeutic effects these factors will have on the human body. To differentiate true CAR antagonists from cytotoxic substances, the assay is multiplexed with a cell viability assay.
Tox21 Assay Protocol Summary:
A double-stable (hCAR and CYP2B6-2.2kb) transfected cell line, derived from human hepatoma (HepG2) cells, was utilized for the duration of the quantitative high-throughput screens. The HepG2-CYP2B6-hCAR cells were dispensed at 2500 cells/4 uL/well in 1536-well white solid bottom plates using a Multidrop Combi. After the assay plates were incubated at 37 C/5% CO2 for 4 hrs, 23 nL of compounds at 15 concentrations (from 5-48 columns) or positive control (from 1 to 4 columns) were transferred to the assay plates using a Pintool station. One uL of CITCO (final concentration = 50 nM) was added, using a Flying Reagent Dispenser, inside each well. After a 23 hr incubation period at 37 C/5% CO2, 1 uL of CellTiter-Fluor reagent was added into each well of the assay plates using a Flying Reagent Dispenser. The fluorescence intensity in the plates was then measured using a ViewLux plate reader.
`O=C(c1ccccc1)C1CCCCC1`: the Potency entry is “inactive”.
The same measure for `CCC(C)C1CCCCC1=O` (stereo not given): “inactive”; for `CN1CCCC1`: “inactive”.
Then `N#Cc1ccc(C2CCCc3cncn32)cc1` (stereo not given), with “inactive”; and `Cc1sccc1Br`, with “inactive”.
Take `O=C1CCCCCCCCCCCN1`: the Potency result was “inactive”.
Take `CCCCCCCCCCCC`: the Potency entry is “inactive”.
Then `CN(C)CCCNCCCN(C)C`, with “inactive”; and `COC(C)(C)CCCC(C)CC=O` (stereo not given), with “inactive”; and `C=C1CC[C@H]2C[C@@H]1C2(C)C`, with “inactive”.
Then `CC(C)(O)C#CC(C)(C)O`, with “inactive”.
In the case of `O=C1CCCC(=O)C1`, the Potency result is “inactive”.
Regarding `COC(=O)c1ccc(C)cc1C1=NC(C)(C(C)C)C(=O)N1` (stereo not given), the Potency entry is “inactive”.
Take `Cc1cc(O)cc2c1O[C@](C)(CCC[C@H](C)CCC[C@H](C)CCCC(C)C)CC2`: the Potency result was “inactive”.
Regarding `C[N+](C)(C)CC(O)CC(=O)[O-]` (stereo not given), the Potency result was “inactive”.
Turning to `CC(=O)OCC(CCn1cnc2cnc(N)nc21)COC(C)=O`, the Potency result was “inactive”.
In the case of `CC/C=C\CCOC(C)=O`, the Potency result is “inactive”.
As for `CC/C=C\CC/C=C/CO`, the Potency entry is “inactive”.
With `O=Cc1cccc([N+](=O)[O-])c1`, the Potency result is “inactive”.
The same measure for `O=[N+]([O-])c1ccc(F)cc1F`: “inactive”.
As to `CC(C)OC(=O)c1ccccc1`, the Potency result was “inactive”.
The same measure for `COC(=O)c1c(Cl)c(Cl)c(C(=O)OC)c(Cl)c1Cl`: “inactive”; for `CC(C)CCCC(C)N` (stereo not given): “inactive”.
Turning to `O=C1CCCN1C1CCCCC1`, the Potency result is “inactive”.
As to `CCSC(=O)N(CC(C)C)CC(C)C`, the Potency result was “inactive”.
Then `CCCCCCCCCCCCN(CCCCCCCCCCCC)CCCCCCCCCCCC`, with “inactive”.
The same measure for `CC(C)CNCC(C)C`: “inactive”; for `NS(=O)(=O)c1ccc(C(=O)O)cc1`: “inactive”; for `O=C(O)c1ccccc1OP(=O)(O)O`: “inactive”.
Then `NS(=O)(=O)c1cc2c(cc1Cl)NC(C1CC3C=CC1C3)NS2(=O)=O` (stereo not given), with “inactive”.
On to `CO/N=C(/C(=O)N[C@@H]1C(=O)N2C(C(=O)OCOC(=O)C(C)(C)C)=C(C)CS[C@H]12)c1csc(N)n1`, for which the Potency result was “inactive”.
On to `O=C1NC(=O)[C@@]2(CCOc3ccc(F)cc32)N1`, for which the Potency entry was “inactive”.
The same measure for `COCCCOCCCOC`: “inactive”.
Then `c1ccc([C@H]2CN3CCSC3=N2)cc1`, with “inactive”.
The same measure for `C[C@@H]1CCN(C(=O)[C@H](CCCN=C(N)N)NS(=O)(=O)c2cccc3c2NC[C@H](C)C3)[C@@H](C(=O)O)C1`: “inactive”; for `CC(C)NC(=O)NC(C)C`: “inactive”.
For the molecule `CC(=O)N(CC(O)CO)c1c(I)c(C(=O)NCCO)c(I)c(C(=O)NCC(O)CO)c1I` (stereo not given), the Potency entry was “inactive”.
Then `COc1ccc2c(c1)c(CC(=O)OCC(=O)O)c(C)n2C(=O)c1ccc(Cl)cc1`, with “inactive”; and `CCOC(=O)Nc1ccc(NCc2ccc(F)cc2)nc1N`, with “inactive”.
The same measure for `Cc1ccc(C#N)cc1`: “inactive”.
